An excerpt weighted towards active compounds, which were near 2.1% of everything screened.
PAX8 inh HTS = PAX8 transcriptional activity inhibition; RMG-I TPO-luciferase reporter, SteadyGlo, 24 h; 360,000 tested, 1.2% active; AID 652154; inhibition, % at 12.6 µM;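 active means mean replicate inhibition at least 60% with every replicate also reaching 60%; inconclusive means only one of the two criteria is met; inactive means mean below 60% and not all replicates reaching 60%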;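 further: luciferase light reporting Pax8 driven TPO promoter activity; plate controls were median of neutral control wells for no effect and mitoxantrone controls for full effect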
HIF-2a inh = blocks HIF-2a reporter activity; AID 624352; 786-0 RCC cells HIF-2a reporter, luciferase luminescence, overnight; 360,000 tested, 0.72% active; inhibition, % at 18.8 µM;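 active means inhibition of the luminescence signal of 40% or more relative to plate controls, in a single-dose primary screen at 18.75 µM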
CF NFkB block = inhibitors of cystic fibrosis induced NF-kB; KKLEB NF-kB-GFP reporter, PAF-induced, GFP fluorescence overnight; inhibition, % at 5 µM; 360,000 tested, 0.86% active;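 active means at least 50% inhibition at 5 µM, scaled per plate between neutral and stimulator controls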;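 further: PAF is a Pseudomonas aeruginosa culture filtrate used as stimulus; plate controls were PAF-stimulated DMSO wells for no effect and unstimulated DMSO wells for full effect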
KKLEB tox = counter-screen for CF NF-kB inhibitors: cytotoxicity | activity change (cytotoxicity), % at 5 µM | 360,000 tested, 0.36% active | KKLEB CF airway cells viability, ATPlite luminescence, overnight; stronger effect = lower value; cells stimulated with P. aeruginosa culture filtrate;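 active means corrected activity change at or below -50% at 5 µM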
EWS-Fli block = blocks EWS/Fli oncoprotein-driven transcription. 350,000 tested, 0.67% active. inhibition, % at 12.6 µM. AID 651661. A673 NR0B1-luciferase reporter, viability-normalised;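 active means mean inhibition of at least 50% after viability correction, with every replicate also passing that limit; inconclusive means mean reaches 50% but only one of two replicates passes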;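 further: firefly luciferase signal divided by Alamar Blue viability fluorescence both relative to DMSO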
HIF-2a conf = confirmation of HIF-2a inhibitors; AID 651580; shares compounds with HIF-2a inh; inhibition, % at 18.8 µM; 1,800 tested, 56% active; 786-0 RCC cells, HIF-2a luciferase reporter luminescence, overnight;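 active means mean inhibition across four replicates of at least 40 percent at the single tested concentration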
HIF-1a counter = inhibits HIF-1a reporter, a counter-screen for HIF-2a inhibitors; shares compounds with HIF-2a inh; MiaPaCa-2 HIF-1a luciferase reporter, desferoxamine, overnight; inhibition, % at 18.8 µM; 1,800 tested, 72% active;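 active means mean inhibition of the reporter signal across four replicates at the single tested dose of 50% or more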
DNA binding = binds DNA displacing acridine orange; shares compounds with EWS-Fli block; salmon sperm DNA acridine orange fluorescence polarization; AC35, µM (doses to about 68 µM), for inactives: top-dose activity change, negative = DNA binding; 640 tested, 2% active; AID 720586;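 active means fitted curve reaches a 35% signal fall AC35 below twice the sample's top valid tested dose, actives reach about 48 µM in these data; inactive means the rest, including activity in the rising direction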;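 further: lower polarization ratio signals compound binding to DNA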
Starred values were filed as active, the others as inactive; ? = inconclusive; . = no result shown.

SMILES	PAX8 inh HTS	HIF-2a inh	CF NFkB block	KKLEB tox	EWS-Fli block	HIF-2a conf	HIF-1a counter	others
N#Cc1cccc(-c2ccc([C@@H]3[C@H](CO)N4CCCCN(C(=O)Cc5ccccc5)C[C@@H]34)cc2)c1	19	.	.	.	0	.	.
CCCCCn1c(=O)c(C(=O)NCc2ccncc2)c(O)c2ccccc21	.	46*	3	-8	.	5	-22
CCOC(=O)[C@]12Cc3cc(Cl)ccc3[C@H]1N(C(C)C)C(=O)c1ccccc12	86*	90*	.	.	29	95*	104*
O=[N+]([O-])c1cc(Cl)c(O)c(-[n+]2c(-c3ccccc3)cc(-c3ccccc3)cc2-c2ccccc2)c1	33	29	-1	20	8	.	.
C[n+]1c(-c2ccccc2)cc(-c2ccc(Cl)cc2)cc1-c1ccccc1	?	17	-23	-1	11	.	.
COC(=O)C[C@@H]1CC[C@@H]2NC[C@H](O)COC[C@H]2O1	6	.	.	.	2	.	.
COc1ccc(CN2Cc3cnnn3-c3ccccc3C2C#N)cc1 (stereo unspecified)	62*	90*	7	-3	?	96*	105*
COc1ccc(C#Cc2ccc([C@@H]3[C@@H](CO)N4CCCCN(C(=O)Cc5ccccc5)C[C@H]34)cc2)cc1	2	.	.	.	2	.	.
CC(=O)OC1CC(OC2C(O)CC(OC3C(O)CC(OC4CCC5(C)C(CCC6C5CCC5(C)C(C7=CC(=O)OC7)C(O)CC65O)C4)OC3C)OC2C)OC(C)C1OC1OC(CO)C(O)C(O)C1O (stereo unspecified)	104*	69*	91*	-53*	63*	.	.	DNA binding=-3%
O=C1NC2C(=CC(O)C(O)C2O)c2cc3c(cc21)OCO3 (stereo unspecified)	123*	35	78*	-7	56*	.	.	DNA binding=-9%
Cc1cccc(-n2c(/C=C/c3ccc([N+](=O)[O-])o3)nc3ccccc3c2=O)c1	31	20	-6	12	38	.	.
Cc1cc2c(C(C)C)c(O)c(O)c(C=O)c2c(O)c1-c1c(C)cc2c(C(C)C)c(O)c(O)c(C=O)c2c1O	104*	89*	62*	-53*	58*	.	.	DNA binding=7%
COC(=O)C1=C(c2ccc3ccccc3c2)C[C@@H]2CC[C@H]1N2C	4	-6	7	8	-1	.	.
C[C@H]1CN([C@@H](C)CO)C(=O)CCCn2cc(nn2)CO[C@H]1CN(C)C(=O)Oc1ccc2ccccc2c1	.	.	.	.	0	.	.
COC(=O)[C@@H]1[C@@H](C(=O)OC)C2(c3ccccc3-c3ccccc32)N(c2ccc(Cl)cc2)N1C#N	.	94*	92*	-75*	.	92*	106*
COC(=O)[C@H]1[C@H](CO)[C@H]2Cn3c(ccc(C4=CCCCC4)c3=O)[C@@H]1N2CCc1ccccc1	11	.	.	.	1	.	.
CC12CCC3C(CCC4(O)CC(O)CCC34C=NO)C1(O)CCC2C1=COC(=O)C1 (stereo unspecified)	109*	74*	85*	-48	74*	25	102*	DNA binding=-4%
CN1[C@@H]2CNc3ccccc3[C@@H]2[C@@H]1CO	7	.	.	.	1	.	.
CC1OC(OC2C=C3CCC4C(CCC5(C)C(c6ccc(=O)oc6)CCC45O)C3(C)CC2)C(O)C(OC2OC(CO)C(O)C(O)C2O)C1O (stereo unspecified)	106*	70*	95*	-62*	?	32	105*
CN1C2CCC1/C(=C/c1ccccn1)C(=O)/C2=C\c1ccccn1	107*	88*	99*	-91*	80*	.	.	DNA binding=-3%
Cc1ccccc1S(=O)(=O)N1[C@@H]2Cn3c(ccc(-c4cccnc4)c3=O)[C@H]1[C@@H](C(=O)O)[C@@H]2CO	9	.	.	.	-1	.	.

Source: PubChem (several laboratories)
